# Laboratory results reported in ChEMBL document CHEMBL3988442, “University of Dundee, Small-Polar-MMV Screening Library” (2021).
# The campaign covered roughly 69,000 compounds. About 1,000 (1.4%) showed an effect of 50% or more. The sample holds strong results, similar compounds and a random draw of the others, so the mix is not that of the screen.
# System: Leishmania donovani
# Assay: Leishmania intramacrophage assay
# Type: functional, organism-based
# Parameters: scale not given: in the data most compounds retested in dose-response had high values
smiles,measurement,setting,value
CN1CCC(c2nc3ccc(-c4ccccc4)cn3n2)CC1.O=C(O)C(F)(F)F,Percent Effect,"30.3 µM, […]",26.64%
CCCN1CCC(c2nc3ccc(-c4cccc(OC)c4)cn3n2)CC1.O=C(O)C(F)(F)F,Percent Effect,"30.3 µM, […]",66.14%
CCN1CCC(c2nc3ccc(NC(C)C)cn3n2)CC1.O=C(O)C(F)(F)F,Percent Effect,"30 µM, 30.03 µM",14.23%
CCCN1CCC(c2nc3ccc(-c4ccncc4)cn3n2)CC1.O=C(O)C(F)(F)F.O=C(O)C(F)(F)F,Percent Effect,"30.3 µM, […]",22.97%
CN1CCC(c2nc3ccc(-c4cccc(F)c4)cn3n2)CC1.O=C(O)C(F)(F)F,Percent Effect,"30.3 µM, […]",56.26%
Cc1cnn(CC2CN(CC(=O)N3CCc4ccccc43)CCO2)c1 (stereo not drawn),Percent Effect,"30 µM, 30.03 µM",26.31%
CCCN(C(=O)c1cnns1)C1CCCN(Cc2ccccc2)C1 (stereo not drawn),Percent Effect,"30.3 µM, […]",15.37%
CCn1c(C)cc(C(=O)NCc2cccc(S(=O)(=O)NC)c2)c1C,Percent Effect,"30.3 µM, […]",-2.214%
C[C@@H]1CN(CCC(=O)N(C)Cc2ccccc2)C[C@@]1(O)C1CCC1,Percent Effect,"30.3 µM, […]",54.72%
CN(Cc1ccccc1)C(=O)CCN1CCC2(CC1)[C@H](O)C[C@@H]2O,Percent Effect,"30.3 µM, […]",16.81%
C[C@@H]1CN(CCC(=O)N(C)Cc2ccccc2)CC[C@@]1(O)C1CCC1,Percent Effect,"30.3 µM, […]",-42.91%
CC(C)Nc1cccc(CC2CCN(C)C2)n1.O=CO (stereo not drawn),Percent Effect,"30.3 µM, […]",8.612%
Cc1noc(C)c1CC(=O)NCC(C(C)C)N1CCOCC1 (stereo not drawn),Percent Effect,"30.3 µM, […]",13.16%
CS(=O)(=O)N1C[C@@H]2CC[C@H](C1)N(C(=O)CCc1ccsc1)C2,Percent Effect,"30.3 µM, […]",42.41%
COc1ccc(-n2ncc3c2NC(=O)CSC3C(C)C)cc1 (stereo not drawn),Percent Effect,"30.3 µM, […]",23.81%
CC(C)C1SCC(=O)Nc2c1cnn2-c1ccc(Cl)cc1 (stereo not drawn),Percent Effect,"30.3 µM, […]",63.84%
CC(C)C1SCC(=O)Nc2c1cnn2-c1ccc(F)cc1 (stereo not drawn),Percent Effect,"30.3 µM, […]",-10.63%
Cc1cc(C)c(CNC(=O)N2CCCN(C(=O)C(C)C)CC2)c(C)c1,Percent Effect,"30.3 µM, […]",-55.36%
COc1cc(NC2CCS(=O)(=O)C2)ncn1 (stereo not drawn),Percent Effect,"30.3 µM, […]",-35.33%
Cc1nn(C)c(C)c1NC(=O)c1cccc(CN2CCS(=O)(=O)CC2)c1,Percent Effect,"30.3 µM, […]",17.24%
O=C(NCC1CCC1)c1cccc(CN2CCS(=O)(=O)CC2)c1,Percent Effect,"30.3 µM, […]",14.97%
CC(C)(C)NC(=O)c1cccc(CN2CCS(=O)(=O)CC2)c1,Percent Effect,"30.3 µM, […]",61.43%
CN1CCO[C@@H]2CN(S(=O)(=O)c3ccccc3)C[C@@H]2C1.O=C(O)C(F)(F)F,Percent Effect,"30.3 µM, […]",29.49%
OCC1CCCN1c1cc(NCCc2ccsc2)ncn1 (stereo not drawn),Percent Effect,"30.3 µM, […]",-26.43%
OCC1CCCN1c1cc(NCCNc2cccnn2)ncn1 (stereo not drawn),Percent Effect,"30.3 µM, […]",20.93%
OCC1CCCN1c1cc(NCc2ccccn2)ncn1 (stereo not drawn),Percent Effect,"30.3 µM, […]",50.11%
OCC1CCCN1c1cc(NCCc2ccccn2)ncn1 (stereo not drawn),Percent Effect,"30.3 µM, […]",47.66%
OCC1CCCN1c1cc(NCCNc2ccccn2)ncn1 (stereo not drawn),Percent Effect,"30 µM, 30.03 µM",16.04%
OCC1CCCN1c1cc(NCCc2nccs2)ncn1 (stereo not drawn),Percent Effect,"30.3 µM, […]",55.11%
NC(=O)[C@@H]1CCCN1C(=O)c1csc(-c2ccc(C(F)(F)F)cc2)n1,Percent Effect,"30.3 µM, […]",24.55%
CNC(=O)c1cc(OC)c(OC)cc1N(C)S(C)(=O)=O,Percent Effect,"30.3 µM, […]",-11.85%
COc1ccc(CCCC(=O)NCc2c(C)noc2C)cc1F,Percent Effect,"30.3 µM, […]",0.2518%
Cc1cc(C)cc(C(=O)NCc2ncnn2C)c1,Percent Effect,"30.3 µM, […]",-3.252%
COC(=O)CCNC(=O)c1nnn(-c2ccc(F)cc2)c1C1CC1,Percent Effect,"30.3 µM, […]",23.19%
COc1cccc(CNCc2ccccc2Cl)c1O,Percent Effect,"30.3 µM, […]",11.74%
COc1cccc(CNCc2ccc(F)cc2Cl)c1O,Percent Effect,"30.3 µM, […]",50.12%
COc1cccc(CNCc2ccc(F)c(Cl)c2)c1O,Percent Effect,"30.3 µM, […]",3.534%
COCCCC(=O)N(C)c1ccc(F)c(Cl)c1,Percent Effect,"30.3 µM, […]",10.71%
O=c1oc(-c2ccc(F)cc2)nn1CN1CCCCC1,Percent Effect,30 µM,11.98%
COCCNC(=O)c1sc(Nc2ccc(Cl)cn2)nc1C,Percent Effect,"30 µM, 30.03 µM",-6.179%
COCC1CN(c2ccc(C)nn2)Cc2cnn(C)c21.O=C(O)C(F)(F)F.O=C(O)C(F)(F)F (stereo not drawn),Percent Effect,"30.3 µM, […]",1.62%
CCc1nc2c(N3CCC4(CC3)CNC(=O)C4)ncnc2o1,Percent Effect,"30.3 µM, […]",11.46%
CCc1nc2c(N3CCC4(CC3)CC(=O)N(CC(C)C)C4)ncnc2o1,Percent Effect,"30.3 µM, […]",71.44%
CCc1nc2c(N3CCC4(CC3)CC(=O)N(CC)C4)ncnc2o1,Percent Effect,"30.3 µM, […]",0.202%
CCOCC(=O)N1CCOCC2(CCN(c3ncccn3)C2)C1.O=C(O)C(F)(F)F (stereo not drawn),Percent Effect,"30.3 µM, […]",-3.02%
OCCC1CN(C2CCC2)CCN1C1CCCC1 (stereo not drawn),Percent Effect,"30 µM, 30.03 µM",24.92%
Clc1ccccc1CCN1CCN(c2ccc3nncn3n2)CC1,Percent Effect,30 µM,7.685%
Cc1nnc(NC(=O)CN2CCCC(c3ccn[nH]3)C2)s1 (stereo not drawn),Percent Effect,"30.3 µM, […]",-18.19%
O=C(CN1CCCC(c2ccn[nH]2)C1)Nc1nc2c(s1)CCCC2 (stereo not drawn),Percent Effect,"30.3 µM, […]",57.39%
Cc1cc(C2CCCN(CC(=O)Nc3nc4c(s3)CCC4)C2)n[nH]1 (stereo not drawn),Percent Effect,"30.3 µM, […]",34.8%
O=C(CN1CCCC(c2ccn[nH]2)C1)N1CCCc2ccccc21 (stereo not drawn),Percent Effect,"30.3 µM, […]",-7.148%
O=C(CN1CCCC(c2ccn[nH]2)C1)Nc1nncs1 (stereo not drawn),Percent Effect,"30.3 µM, […]",11.72%
O=C(CN1CCCC(c2ccn[nH]2)C1)Nc1nc2c(s1)CCC2 (stereo not drawn),Percent Effect,"30.3 µM, […]",51.08%
